Calls of active or inactive are those of the source. How the source made its calls: active means hit-call score of the fitted dose curve at least 0.9, where 1 is the maximum; inactive means score below 0.9.
Legend:
Details in all cases: mRNA level, 48 h; actives raise or lower the signal
[1] = read-out: Potassium channel subfamily K member 1 (KCNK1), KCNK1 (gene 3775); test: LTEA_HepaRG_KCNK1: Life Technologies and Expression Analysis (LTEA) Assay for Potassium channel subfamily K member 1 (KCNK1) using HepaRG (AID 2283511)
Method in brief: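 Human HepaRG cultures receive test chemicals for 48 h in 0.5% DMSO, top concentration 100 uM with half-log dilutions. Induction or suppression of KCNK1 mRNA relative to DMSO is derived by bidirectional fitting of qRT-PCR data.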

[2] = read-out: Keratin 19 (KRT19), KRT19 (gene 3880); test: LTEA_HepaRG_KRT19: Life Technologies and Expression Analysis (LTEA) Assay for Keratin 19 (KRT19) using HepaRG (AID 2283512)
Method in brief: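 Differentiated HepaRG cells in serum-free induction medium, exposed 48 h in duplicate to 8 half-log concentrations up to 100 uM in 0.5% DMSO. KRT19 mRNA by qRT-PCR, normalized to ACTB, GAPDH, POLR2A; bidirectional fit vs DMSO.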

[3] = read-out: JUN Transcription Factor, JUN (gene 3725); test: LTEA_HepaRG_JUN: Life Technologies and Expression Analysis (LTEA) Assay for JUN Transcription Factor using HepaRG (AID 2283513)
Method in brief: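 HepaRG, 48 h exposure, 8-pt half-log series top 100 uM, 0.5% DMSO, duplicate. JUN mRNA by qRT-PCR (Fluidigm), housekeeping-normalized (ACTB/GAPDH/POLR2A); bidirectional curve fit vs DMSO baseline.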

[4] = read-out: Lipase C (LIPC), LIPC (gene 3990); test: LTEA_HepaRG_LIPC: Life Technologies and Expression Analysis (LTEA) Assay for Lipase C (LIPC) using HepaRG (AID 2283514)
Method in brief: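 In this multiplexed gene-expression screen, human HepaRG cultures received test chemicals for 48 h across eight concentrations with 100 uM highest, in duplicate. Values reflect LIPC mRNA induction or suppression versus DMSO vehicle, from normalized qRT-PCR.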

[5] = read-out: Lipoprotein lipase (LPL), LPL (gene 4023); test: LTEA_HepaRG_LPL: Life Technologies and Expression Analysis (LTEA) Assay for Lipoprotein lipase (LPL) using HepaRG (AID 2283515)
Method in brief: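 Concentration-response testing used half-log steps from 100 uM in 0.5% DMSO on human HepaRG cells, 48 h, duplicate wells. Phenobarbital 1 mM served as induction control; LPL mRNA was normalized to ACTB, GAPDH, POLR2A.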

[6] = read-out: MicroRNA 122 (MIR122), gene 406906; test: LTEA_HepaRG_MIR122: Life Technologies and Expression Analysis (LTEA) Assay for MicroRNA 122 (MIR122) using HepaRG (AID 2283516); further: the transcript read is the microRNA miR-122
Method in brief: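 qRT-PCR read-out (TaqMan, Fluidigm array), normalized to three housekeeping genes; HepaRG cells dosed 48 h at 8 concentrations up to 100 uM in 0.5% DMSO, duplicate; gain or loss fitted against DMSO baseline.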

[7] = read-out: matrix metalloproteinase-10 (MMP10), MMP10 (gene 4319); test: LTEA_HepaRG_MMP10: Life Technologies and Expression Analysis (LTEA) Assay for matrix metalloproteinase-10 (MMP10) using HepaRG (AID 2283517)
Method in brief: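 In differentiated HepaRG cultures kept in 0.5% DMSO, test chemicals act for 48 h over an eight-point range with a top dose of 100 uM. Expression is then quantified by TaqMan RT-PCR against ACTB, GAPDH and POLR2A.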

[8] = read-out: MYC, MYC (gene 4609); test: LTEA_HepaRG_MYC: Life Technologies and Expression Analysis (LTEA) Assay for MYC using HepaRG (AID 2283518)
Method in brief: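 Differentiated HepaRG cells exposed 48 h in serum-free induction medium to 8 concentrations (top 100 uM, half-log steps; 0.5% DMSO), duplicate. MYC mRNA measured by Fluidigm qRT-PCR, normalized to ACTB, GAPDH, POLR2A; bidirectional fit versus DMSO.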

[9] = read-out: matrix metalloproteinase-3 (MMP3), MMP3 (gene 4314); test: LTEA_HepaRG_MMP3: Life Technologies and Expression Analysis (LTEA) Assay for matrix metalloproteinase-3 (MMP3) using HepaRG (AID 2283519)
Method in brief: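 Human liver HepaRG cultures received chemicals (top concentration 100 uM, 0.5% DMSO) for 48 h in duplicate. MMP3 mRNA induction or loss was then assessed via TaqMan qRT-PCR with housekeeping-gene normalisation.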

[10] = read-out: Paternally Expressed 10 (PEG10), PEG10 (gene 23089); test: LTEA_HepaRG_PEG10: Life Technologies and Expression Analysis (LTEA) Assay for Paternally Expressed 10 (PEG10) using HepaRG (AID 2283520);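 on AC50: PEG10 transcript by qRT-PCR normalised to ACTB GAPDH and POLR2A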
Method in brief: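 qRT-PCR read-out: PEG10 mRNA normalised to three housekeeping genes, fitted bidirectionally against 0.5% DMSO vehicle. HepaRG cells received test chemicals for 48 h in serum-free induction medium, 8 points, top 100 uM, half-log steps.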

Measured: AC50

CCc1nc(N)nc(N)c1-c1ccc(Cl)cc1
active: [2] 75.5 µM | [4] 68.6 µM | [5] 75.1 µM | [6] 33.2 µM | [8] 78.7 µM | [10] 38.9 µM
inactive: [1] | [3] | [7] | [9]

CC1(C)C(=O)NC(=O)N1CO
inactive: all assays above

CCCC[C@H]1CN(CC2CCOCC2)C(=O)OC12CCN(C1(C)CCN(C(=O)c3c(C)ncnc3C)CC1)CC2
inactive: all assays above

CC(C)COC(=O)CCCCC(=O)OCC(C)C
inactive: all assays above

CCCC(=O)O
inactive: all assays above

CO[C@@H]1COCC[C@@H]1N[C@@H]1CC[C@@](C(=O)N2CCc3ncc(C(F)(F)F)cc3C2)(C(C)C)C1
inactive: all assays above

Cc1cc(Cc2ccc(N)c(C)c2)ccc1N
inactive: all assays above

CC(C)NCC(O)c1ccc(O)c(O)c1 (stereo not drawn)
active: [2] 0.149 µM | [4] 0.227 µM | [5] 0.319 µM | [10] 0.149 µM
inactive: all other assays above

O=C1O[C@H]([C@H](O)CO)C(O)=C1O
inactive: all assays above

O=C(O)c1[nH]n(-c2ccc(S(=O)(=O)O)cc2)c(=O)c1N=Nc1ccc(S(=O)(=O)O)cc1
inactive: all assays above

CCCCCCC(C=O)=Cc1ccccc1
inactive: all assays above

CCc1cc(C2=C(C(=O)O)N(c3ccccc3C(F)(F)F)S(=O)(=O)c3ccccc32)cc2c1OCO2
inactive: [3] | [6] | [7]
active: [1] 73.3 µM | [2] 9.92 µM | [4] 80.1 µM | [5] 74.3 µM | [8] 56.7 µM | [9] 50 µM | [10] 28.5 µM

Cc1cc(SC2=C(O)C[C@@](CCc3ccc(N)cc3)(C(C)C)OC2=O)c(C(C)(C)C)cc1CO
inactive: all assays above

CN(C)CCCN(C)CCCN(C)C
inactive: all assays above

CC(=O)OC1CC(C)OC(C)O1 (stereo not drawn)
inactive: all assays above

CC(=O)S[C@H](C(=O)N[C@H]1Cc2ccccc2[C@H]2CCC[C@@H](C(=O)O)N2C1=O)C(C)C
inactive: all assays above

CCN(CC)CCOc1ccc(C(=C(Cl)c2ccccc2)c2ccccc2)cc1
active: [3] 66.2 µM | [4] 24.1 µM | [5] 17.8 µM | [6] 78.8 µM | [7] 28.8 µM | [8] 56.1 µM
inactive: [1] | [2] | [9] | [10]

OCC(O)CO
inactive: all assays above

COC(=O)[C@H]1[C@H]2C[C@@H]3c4[nH]c5cc(OC)ccc5c4CCN3C[C@H]2C[C@@H](OC(=O)c2cc(OC)c(OC)c(OC)c2)[C@@H]1OC
active: [3] 8.38 µM | [4] 49.4 µM | [6] 55 µM | [7] 25.3 µM | [8] 29.1 µM
inactive: [1] | [2] | [5] | [9]

CN(C)CCCN1c2ccccc2Sc2ccc(Cl)cc21
active: [2] 82.9 µM | [3] 94 µM | [6] 85.7 µM | [7] 85.1 µM | [8] 87.5 µM | [10] 18.2 µM
inactive: [1] | [4] | [5] | [9]

CCC(C)N(C)C(=O)c1cc2ccccc2c(-c2ccccc2Cl)n1 (stereo not drawn)
active: [8] 31.8 µM | [10] 13.1 µM
inactive: all other assays above

C=CCc1ccc(OC)c(OC)c1
inactive: all assays above

CC1=C(C)S(=O)(=O)CCS1(=O)=O
inactive: [1] | [7] | [9] | [10]
active: [2] 76.6 µM | [3] 74.6 µM | [4] 85.8 µM | [5] 75.3 µM | [6] 75.2 µM | [8] 72.6 µM

CC(=O)O
inactive: all assays above

CC(N)=O
inactive: all assays above

C/C=C/c1ccc(OC)cc1
inactive: all assays above

Cc1ccc(C(C)(C)C)c(O)c1
inactive: all assays above

Cc1c(C)c2c(c(C)c1O)CCC(C)(COc1ccc(CC3SC(=O)NC3=O)cc1)O2 (stereo not drawn)
inactive: [1] | [2] | [8] | [9]
active: [3] 70.9 µM | [4] 25.1 µM | [5] 4.12 µM | [6] 83.9 µM | [7] 48.5 µM | [10] 91.5 µM

S=c1[nH]c2ccccc2s1
inactive: all assays above

COc1ccc(OC(F)(F)F)cc1CN[C@H]1CCCN[C@H]1c1ccccc1
active: [1] 79.1 µM | [3] 78.9 µM | [5] 82.9 µM | [7] 75.8 µM | [8] 7.25 µM | [10] 55.2 µM
inactive: [2] | [4] | [6]

O=C1OC(c2ccc(O)cc2)(c2ccc(O)cc2)c2ccccc21
active: [4] 77.4 µM | [5] 72.5 µM | [6] 50 µM | [10] 76.1 µM
not listed: [9]
inactive: all other assays above

O=C(NS(=O)(=O)/C=C/c1cccs1)c1ccc(F)cc1Br
active: [10] 50 µM
inactive: all other assays above

O=C(O)CN(CC(=O)O)CC(=O)O
inactive: all assays above

CCOCCOCCO
inactive: all assays above

CC(C)c1cccc(C(C)C)c1
not listed: [9]
inactive: all other assays above

CC(=O)OCC(COC(C)=O)OC(C)=O
inactive: all assays above

O=C(O)CC(O)(CC(=O)O)C(=O)O
not listed: [9]
inactive: all other assays above

NCCOCCOCCN
inactive: all assays above

Cn1cnc2c1c(=O)[nH]c(=O)n2C
inactive: all assays above

CCCCCCCCCCCCCCOS(=O)(=O)O
not listed: [9]
inactive: all other assays above

CCCCCCCC(=O)OC
active: [5] 12.4 µM
not listed: [9]
inactive: all other assays above

CC(COCC(C)OC(=O)c1ccccc1)OC(=O)c1ccccc1 (stereo not drawn)
inactive: all assays above

C/C=C/C=C/C(=O)O
inactive: all assays above

— PubChem BioAssay (EPA / NIEHS)
